{
  "source": "PubChem BioAssay (NCI)",
  "note": "The panel holds about 83,000 compounds, 20% with a hit somewhere; the sample as a whole holds those more often.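 Percent growth is the endpoint: 0 to 100 indicates growth inhibition (40 means 60% inhibition), 0 means no net growth, and negative values indicate cell death.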 Active and inactive are the calls of the source. How the source made its calls: active means growth percent below 10; inactive means the rest.",
  "data": [
    {"system": "MDA-MB-468 breast", "test": "NCI-60 one-dose screen, 48 h (100 = growth as untreated, 0 = no growth, -100 = all killed)", "details": "10 µM unless noted", "values": [
      {"smiles": "O=C(N/N=C/c1c(Cl)cccc1Cl)c1ccccc1Nc1ccnc(C(F)(F)F)c1", "growth": "53.5% (inactive)"},
      {"smiles": "C=C(C)[C@@H]1CC[C@]2(C(=O)NCC(=O)OC)CC[C@]3(C)[C@H](CC[C@@H]4[C@@]5(C)Cc6c([nH]c7ccccc67)C(C)(C)[C@@H]5CC[C@]43C)[C@@H]12", "growth": "55.1% (inactive)"},
      {"smiles": "C=C1/C(=C\\C=C2/CCC[C@]3(C)[C@@H]([C@H](C)CCCC(C)(C)O)CC[C@@H]23)C[C@@H](OC(=O)CBr)C[C@@H]1O", "growth": "72.8% (inactive)"},
      {"smiles": "CCN1CCN(C(=O)[C@]23CCC(C)(C)C[C@@H]2C2=CC[C@@H]4[C@@]5(C)CCC(=O)C(C)(C)[C@@H]5CC[C@@]4(C)[C@]2(C)CC3)CC1", "growth": "30.5% (inactive)"},
      {"smiles": "O=C(Nc1cccc(C2=NCCN2)c1)c1cccc(C(=O)Nc2cccc(C3=NCCN3)c2)c1", "growth": "90.8% (inactive)"},
      {"smiles": "O=c1[nH][n+](-c2ccc(Cl)cc2)no1", "growth": "93.2% (inactive)"},
      {"smiles": "Cc1cc(F)ccc1S(=O)(=O)Nc1cc(-c2c(O)ccc3ccccc23)c(O)c2ccccc12", "growth": "-1.51% (active)"},
      {"smiles": "Clc1ccc(N2N=C(c3cccc(Nc4ccncc4)c3)CC2c2ccccc2)cc1", "note": "(stereo not given)", "growth": "74.1% (inactive)"},
      {"smiles": "N[C@H]1CCC[C@@H]1NCCCCN1C(=O)c2cccc3cccc(c23)C1=O", "growth": "50.4% (inactive)"},
      {"smiles": "C/C(=N\\NC(=O)Cn1c(-c2ccc(S(C)(=O)=O)cc2)nc2cc(Cl)ccc21)c1ccc(Cl)cc1", "growth": "68.7% (inactive)"},
      {"smiles": "CCN(CCO)CCNc1ccc(C)c2sc3cc(Cl)ccc3c(=O)c12", "growth": "-47.7% (active)"},
      {"smiles": "Cc1ccc(-c2cn(C/C=C3\\C=CN(S(=O)(=O)c4ccccc4)CC3)nn2)cc1", "growth": "86.8% (inactive)"},
      {"smiles": "CCCCc1nc(/C=N/Nc2nc(Nc3ccccc3)nc(Nc3ccc(S(N)(=O)=O)cc3)n2)c(Cl)[nH]1", "growth": "-12.5% (active)"},
      {"smiles": "COc1ncnc2[nH]cc(CN3CCN(c4ccc(F)cc4)CC3)c12", "growth": "108% (inactive)"},
      {"smiles": "O=C(Oc1ccc2c(c1)sc1nc(-c3ccccc3)[nH]c(=O)c12)C(F)(F)F", "growth": "37.9% (inactive)"},
      {"smiles": "NC(N)=Nc1ccc(Oc2cccc(Nc3cccc(C(F)(F)F)c3)c2)cn1", "growth": "-37.1% (active)"},
      {"smiles": "COc1ccc2[nH]c(=O)c(/C=C/C(=O)c3ccccc3OC)cc2c1", "growth": "16.7% (inactive)"},
      {"smiles": "O=c1[nH]c2ccc(Cl)cc2c2ccccc12", "growth": "68.1% (inactive)"},
      {"smiles": "Cc1[nH]c(C(=O)Nc2ccccc2OCc2cccc(C(=O)N3CCC[C@@H](N)C3)c2)c(Cl)c1Cl", "growth": "-74% (active)"},
      {"smiles": "COc1ccc(CNCCCN2C(=O)c3ccc4c5c(ccc(c35)C2=O)C(=O)N(CCCNCc2ccc(OC)c(OC)c2OC)C4=O)c(OC)c1OC", "growth": "-94.8% (active)"},
      {"smiles": "CC(C)N(CCOc1cccc(-c2nc3sccn3c2-c2ccnc(S(C)(=O)=O)n2)c1)C(C)C", "growth": "-2.25% (active)"},
      {"smiles": "C=CCOC(=O)C1=C(C)NC(=O)NC1c1c(Cl)n(C)c2ccccc12", "note": "(stereo not given)", "growth": "106% (inactive)"},
      {"smiles": "CCCC(=O)NC(c1cccnc1)c1cc(C)c2cccnc2c1O", "note": "(stereo not given)", "growth": "19.8% (inactive)"},
      {"smiles": "COCCOc1ccc2ncc(C#Cc3cncc(C(=O)Nc4ccc(CN5CCN(C)CC5)c(C(F)(F)F)c4)c3)n2n1", "growth": "7.9% (active)"},
      {"smiles": "COc1ccc(NC2=CC(=O)C(C)=C(C)C2=O)cc1", "growth": "57% (inactive)"},
      {"smiles": "COc1ccccc1-c1ccc2nc(NC(=O)Nc3cc(C(F)(F)F)cc(C(F)(F)F)c3)sc2c1", "growth": "-8.23% (active)"},
      {"smiles": "c1ccc2c(-c3nccs3)c[nH]c2c1", "growth": "91.3% (inactive)"},
      {"smiles": "CC(C)C1=CC2=C(C=O)C[C@@H]3[C@](C)(CCC[C@@]3(C)C(=O)OCC#CCN3CCCC3)[C@H]2CC1", "growth": "51.3% (inactive)"},
      {"smiles": "O=C1NN(C(=O)c2ccc(O)cc2)C(c2ccccc2)=N/C1=C\\c1cn(-c2ccccc2)nc1-c1ccccc1", "growth": "110% (inactive)"},
      {"smiles": "COc1cc(NCCCCCN)c2ncccc2c1", "growth": "114% (inactive)"},
      {"smiles": "Nc1ccn(C2CC(N)C(CO)O2)c(=O)n1", "note": "(stereo not given)", "growth": "101% (inactive)"},
      {"smiles": "OCCNc1nccc(N2CCN(c3ccnc4cc(Cl)ccc34)CC2)n1", "growth": "54.8% (inactive)"},
      {"smiles": "COC(=O)c1ccc2c(c1)NC(=O)[C@@H]1CCCN21", "growth": "109% (inactive)"},
      {"smiles": "CN1CCN(Cc2ccc(NC(=O)c3nc4ccc5[nH]ncc5c4c4c3CCC4)cc2C(F)(F)F)CC1", "growth": "-59.2% (active)"},
      {"smiles": "CCOC(=O)N/N=C\\C(C)=N\\NC(=O)OCC", "growth": "114% (inactive)"},
      {"smiles": "O=C(c1nc2ccccc2[nH]1)C1C(c2ccc([N+](=O)[O-])cc2)C2CC3CCCCC3N2[C@@]12C(=O)Nc1cc(Cl)ccc12", "note": "(stereo not given in full)", "growth": "-1.98% (active)"},
      {"smiles": "O=[N+]([O-])c1ccccc1CN1CCCCC1", "growth": "89.3% (inactive)"},
      {"smiles": "Nc1ccc(N=Nc2ccccc2)c2cc(S(=O)(=O)O)ccc12", "growth": "109% (inactive)"},
      {"smiles": "CCN(CC)CCN1C(=O)c2c(c3c4cc(Br)ccc4[nH]c3c3ccc4ccccc4c23)C1=O", "growth": "-80.7% (active)"},
      {"smiles": "CCCCN(CCCC)C(=O)CC", "growth": "113% (inactive)"}
    ]}
  ]
}
